From PubChem BioAssay AID1159580 (chemical genetic matrix, 2015)
Values joined by “and” are separate entries in the source; they are usually repeats but may differ in a detail not shown here. Equal values may be shown once. Out of some 5,500 compounds screened, about 2,000 (36%) were called active. Inconclusive results (about 18%) are left out. No stated cut-off is given here; in the data, active means normalized growth mostly below about 0.91 (no sharp cut-off); inconclusive means no clear call, values can overlap the other calls; inactive means mostly above about 0.92. The list shows a part of the results.

Test: chemical genetic growth profiling, strain panel (AID 1159580);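 further: tested at 20 µM; growth read once vehicle control cultures reached saturation at 30 °C; 1 = growth at the plate median or of vehicle wells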
Settings: S. cerevisiae deletion strains, growth OD

Measured: normalized growth

CC1=CCc2c(cc3oc(C)cc(=O)c3c2O)OC1
active: locus YAL013W, strain DEP1, stronger effect = lower value 0.886 | locus YDL074C, strain BRE1, stronger effect = lower value 0.703 | locus YDL192W, strain arf1, stronger effect = lower value 0.901 | locus YDR101C, strain arx1, stronger effect = lower value 0.887 | locus YDR162C, strain NBP2, stronger effect = lower value 0.738 | locus YDR195W, strain ref2 1.2 [resistant] | locus YDR318W, strain mcm21, stronger effect = lower value 0.885 | locus YDR502C, strain sam2, stronger effect = lower value 0.86 | locus YGR078C, strain PAC10, stronger effect = lower value 0.785 | locus YGR135W, strain pre9, stronger effect = lower value 0.802 | locus YGR229C, strain SMI1, stronger effect = lower value 0.679 | locus YGR252W, strain gcn5, stronger effect = lower value 0.741 | locus YHR079C, strain IRE1 (second series), stronger effect = lower value 0.91 | locus YIL066C, strain RNR3, stronger effect = lower value 0.858 | locus YJL187C, strain SWE1 (second series), stronger effect = lower value 0.867 | locus YJR043C, strain POL32, stronger effect = lower value 0.792
inactive: locus YAL021C, strain ccr4, stronger effect = lower value 0.991 | locus YAL026C, strain drs2, stronger effect = lower value 0.964 | locus YAL030W, strain snc1, stronger effect = lower value 0.972 | locus YBL061C, strain skt5, stronger effect = lower value 0.971 | locus YBR009C, strain hhf1, stronger effect = lower value 0.954 | locus YBR021W, strain FUR4, stronger effect = lower value 0.856 | locus YBR023C, strain chs3, stronger effect = lower value 0.977 | locus YBR171W, strain sec66, stronger effect = lower value 0.94 | locus YBR229C, strain ROT2, stronger effect = lower value 0.98 | locus YBR231C, strain swc5, stronger effect = lower value 0.966 | locus YBR279W, strain paf1, stronger effect = lower value 0.982 | locus YCL011C, strain gbp2, stronger effect = lower value 0.929 | locus YCL016C, strain dcc1, stronger effect = lower value 0.982 | locus YCL029C, strain bik1, stronger effect = lower value 0.951 | locus YCL061C, strain MRC1, stronger effect = lower value 0.954 | locus YCL069W, strain vba3, stronger effect = lower value 0.954 | locus YCR088W, strain abp1, stronger effect = lower value 0.961 | locus YDL005C, strain med2, stronger effect = lower value 1 | locus YDL035C, strain GPR1, stronger effect = lower value 0.863 | locus YDL040C, strain nat1, stronger effect = lower value 0.984 | locus YDL101C, strain DUN1, stronger effect = lower value 0.943 | locus YDL134C, strain PPH21, stronger effect = lower value 0.907 | locus YDL185W, strain tfp1, stronger effect = lower value 0.962 | locus YDR001C, strain nth1, stronger effect = lower value 0.949 | locus YDR069C, strain doa4, stronger effect = lower value 0.988 | locus YDR137W, strain rgp1, stronger effect = lower value 0.913 | locus YDR150W, strain NUM1, stronger effect = lower value 0.96 | locus YDR159W, strain sac3, stronger effect = lower value 1.02 | locus YDR297W, strain sur2, stronger effect = lower value 0.968 | locus YDR334W, strain swr1, stronger effect = lower value 0.965 | locus YDR335W, strain msn5, stronger effect = lower value 0.987 | locus YDR388W, stronger effect = lower value 0.957 | locus YDR392W, strain spt3, stronger effect = lower value 0.893 | locus YEL003W, strain gim4, stronger effect = lower value 0.929 | locus YEL037C, strain rad23, stronger effect = lower value 0.96 | locus YEL061C, strain CIN8 (second series), stronger effect = lower value 0.966 | locus YEL061C, strain CIN8, stronger effect = lower value 0.952 | locus YER015W, strain faa2, stronger effect = lower value 0.975 | locus YER016W, strain bim1, stronger effect = lower value 0.985 | locus YER110C, stronger effect = lower value 0.933 | locus YER111C, strain swi4, stronger effect = lower value 0.967 | locus YER155C, strain BEM2 (second series), stronger effect = lower value 0.867 | locus YER155C, strain BEM2, stronger effect = lower value 0.96 | locus YER167W, strain BCK2, stronger effect = lower value 0.924 | locus YFR010W, strain ubp6, stronger effect = lower value 0.953 | locus YGL078C, strain dbp3, stronger effect = lower value 0.944 | locus YGL086W, strain mad1, stronger effect = lower value 0.934 | locus YGL167C, strain pmr1, stronger effect = lower value 0.979 | locus YGL173C, strain kem1, stronger effect = lower value 0.959 | locus YGL227W, strain vid30, stronger effect = lower value 0.964 | locus YGL240W, strain doc1, stronger effect = lower value 0.951 | locus YGL248W, strain PDE1, stronger effect = lower value 0.901 | locus YGL253W, strain hxk2, stronger effect = lower value 0.987 | locus YHR013C, strain ard1, stronger effect = lower value 0.924 | locus YHR027C, strain rpn1, stronger effect = lower value 0.984 | locus YHR079C, strain IRE1, stronger effect = lower value 0.96 | locus YHR094C, strain hxt1, stronger effect = lower value 0.972 | locus YHR129C, strain ARP1, stronger effect = lower value 0.925 | locus YHR142W, strain chs7, stronger effect = lower value 0.888 | locus YHR200W, strain rpn10, stronger effect = lower value 0.921 | locus YIL073C, strain SPO22, stronger effect = lower value 0.909 | locus YIL125W, strain kgd1, stronger effect = lower value 0.964 | locus YIR030C, strain dcg1, stronger effect = lower value 0.969 | locus YJL092W, strain hpr5, stronger effect = lower value 0.956 | locus YJL095W, strain BCK1 (second series), stronger effect = lower value 0.98 | locus YJL115W, strain asf1, stronger effect = lower value 0.973 | locus YJL129C, strain trk1, stronger effect = lower value 0.912 | locus YJL134W, strain LCB3, stronger effect = lower value 0.978 | locus YJL154C, strain vps35, stronger effect = lower value 0.956 | locus YJL164C, strain tpk1, stronger effect = lower value 0.952 | locus YJL166W, strain qcr8, stronger effect = lower value 0.983 | locus YJL168C, strain set2, stronger effect = lower value 0.968 | locus YJR066W, strain TOR1, stronger effect = lower value 0.915
0.892 (active) and 0.959 (inactive): locus YHR030C, strain SLT2, stronger effect = lower value
0.756 (active) and 0.945 (inactive): locus YJL095W, strain BCK1, stronger effect = lower value
